Compound activity as filed in PubChem BioAssay.
RE007 growth inh: less growth of the S. pombe RE007 Vpr strain; Potency, µM (top dose mostly 92.2 µM), without a hit: top-dose activity change, negative = less growth, most hits filed as inhibitors; AID 651644; actives 0.21% (n = 360,000); S. pombe RE007 Vpr strain, BacTiter-Glo ATP luminescence, 24 h; active = well fitted falling curve with a large enough effect; inconclusive = small, poorly fitted or top-dose-only effect; inactive = no such curve, though single readings can be large or run the other way; note: potency is the fitted concentration of half-maximal effect; % is set by controls: 0 for no effect and ±100 for the full control effect; nearly all actives have a fitted effect of over 50% in size
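Fission yeast strain RE007, carrying one chromosomally integrated HIV-1 vpr copy, was seeded at OD 0.01 in PMG+AL medium with 23 nL pinned compound. After 24 h at 30 °C and 99% humidity, viability was read by BacTiter-Glo luminescence.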
FBPA Giardia inh: Giardia lamblia aldolase inhibition | Potency, µM (series often up to 59.6 µM), inactives show top-dose activity, negative = inhibition, hits mostly inhibitors | purified Giardia FBPA | A8B2U2 | actives 0.71% (n = 290,000); note: potency is the fitted concentration of half-maximal effect; % is set by controls: 0 for no effect and ±100 for the full control effect; nearly all actives have a fitted effect of over 55% in size
Target sequence (A8B2U2 whole entry, looked up): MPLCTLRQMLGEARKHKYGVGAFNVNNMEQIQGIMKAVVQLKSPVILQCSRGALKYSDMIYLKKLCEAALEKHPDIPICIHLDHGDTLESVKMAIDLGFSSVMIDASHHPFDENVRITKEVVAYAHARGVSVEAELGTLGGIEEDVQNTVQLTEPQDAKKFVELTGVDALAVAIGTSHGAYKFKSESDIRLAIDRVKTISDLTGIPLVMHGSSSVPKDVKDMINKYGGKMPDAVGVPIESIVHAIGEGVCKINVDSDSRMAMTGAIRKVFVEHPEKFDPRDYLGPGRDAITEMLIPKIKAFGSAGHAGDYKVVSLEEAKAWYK
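40 nM FBPA preincubated 10 min at RT with compound (up to 57.5 uM final), then substrate plus GAPDH/TPI/NAD/arsenate coupling and diaphorase/resazurin added. Fluorescence read after 20 min at RT, 525/598 nm.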
Shiga toxin inh: blocks Shiga toxin action in Vero cells; Vero cells, Shiga toxin protein synthesis inhibition reporter; inhibition, % at 38.7 µM; actives 9.2% (n = 290,000); in the data active = inhibition mostly above about 28%, no sharp cut-off; inactive = mostly below about 43%; note: 0% is about no effect
LmPK inh: inhibitors of Leishmania mexicana pyruvate kinase; Q27686; purified LmPK, Kinase-Glo ATP luminescence, 1 h; Potency, µM (highest dose often 57.5 µM), for the others: top-dose activity change, negative = inhibition, usual class: inhibitors; actives 0.37% (n = 290,000); note: potency is the fitted concentration of half-maximal effect; % is set by controls: 0 for no effect and ±100 for the full control effect
Target sequence (Q27686 whole entry, looked up): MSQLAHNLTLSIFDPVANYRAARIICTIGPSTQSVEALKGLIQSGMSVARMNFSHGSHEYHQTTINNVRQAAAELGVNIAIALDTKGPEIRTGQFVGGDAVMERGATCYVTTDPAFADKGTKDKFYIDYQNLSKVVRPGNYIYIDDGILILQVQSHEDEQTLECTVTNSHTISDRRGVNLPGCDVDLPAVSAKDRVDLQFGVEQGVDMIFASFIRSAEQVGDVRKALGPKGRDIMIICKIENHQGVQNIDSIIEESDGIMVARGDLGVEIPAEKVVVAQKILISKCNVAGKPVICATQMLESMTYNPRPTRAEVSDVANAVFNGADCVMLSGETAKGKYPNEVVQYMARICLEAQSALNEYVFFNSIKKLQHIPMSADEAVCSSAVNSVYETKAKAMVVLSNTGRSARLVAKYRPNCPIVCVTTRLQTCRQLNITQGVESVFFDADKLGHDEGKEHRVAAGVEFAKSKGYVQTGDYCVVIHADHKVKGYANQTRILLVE
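Screened at intermediate enzyme activity to detect both inhibitors and activators: LmPK at 0.1 nM, with a 0.5 nM enzyme column as activation reference. PEP 0.5 mM, ADP 0.1 mM; ATP detected by luminescence after 1 h.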
Tb PYK inh: inhibitors of Trypanosoma brucei pyruvate kinase; Q57TT1; TbPYK enzyme, Kinase-Glo Plus ATP luminescence, 45 min; Potency, µM (titrated, usually from 76.8 µM), for inactives: at the top dose activity, negative = inhibition, hits mostly inhibitors; actives 0.12% (n = 410,000); AID 624173; note: potency is the fitted concentration of half-maximal effect; % is set by controls: 0 for no effect and ±100 for the full control effect; nearly all actives have a fitted effect of over 50% in size
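Enzyme and substrate buffer are dispensed first and compound is pin-transferred. ADP at 130 uM final then starts the reaction, which runs 45 min at room temperature. Detection reagent is added for 10 min before luminescence is imaged.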
Cycloheximide cs: counter-screen for Shiga toxin inhibitors: cycloheximide protein synthesis inhibition. cell reporter, cycloheximide protein synthesis inhibition counterscreen. max response, %. actives 12% (n = 300,000). AID 2314; in the data active = max response mostly above about 13%, no sharp cut-off; inactive = mostly below about 14%; note: read at 38.3 µM for the half of the compounds with a filed dose; 0% is about no effect
* hit, by the source's call; i = inactive; u = inconclusive; x = not tested or not shown; [ ] = another dose, or the depositor's remark. This is one part of a sample in which hits are shown more often than they occur. Unless noted, calls come from the whole dose curve; as a rule, active = well fitted curve in the direction sought with a large enough effect; inconclusive = small, poorly fitted or top-dose-only effect, or another doubt; inactive = no such curve, though single readings can be large; an effect the other way counts as inactive or inconclusive.

SMILES | RE007 growth inh | FBPA Giardia inh | Shiga toxin inh | LmPK inh | Tb PYK inh | Cycloheximide cs
Cc1cc(C(=O)OCC(=O)Nc2nc(-c3ccccc3)cs2)c(C)o1 | 3.7% | 2.5% | -13.0 | 6.8% | -7.3% | -1.4
CCOC(=O)C1CCCN(C2=NC(=O)/C(=C/c3ccc(N(C)C)cc3)S2)C1 (stereo not drawn) | 5.1% | -5.8% | 33.4* | -3.0% | -7.2% | 25.7*
S=C(NCCc1ccccc1)N1CCN(C(=S)NCCc2ccccc2)CC1 | -6.0% | x | x | x | -1.4% | x
Cc1ccc(NC(=O)c2cccs2)cc1 | -17.5% | -6.3% | 80.8 | u | 1.3% | 53.0*
CCCC[C@]12Cc3cc(C#N)ccc3C(O1)c1c(cc(-c3ccccc3)oc1=O)O2 | x | 48.0%[12.9 µM] | i | -6.7%[11.5 µM] | x | 6.3
O=C(c1cccc(N2C(=O)C3CC=CCC3C2=O)c1)N1CCCc2ccccc21 (stereo not drawn) | 0.7% | -8.4% | 74.5* | -4.6% | -5.7% | 35.5*
CC(=O)NC12CC3CC(C1)CC(C(=O)OCC(=O)c1ccc4c(c1)OCCO4)(C3)C2 | -10.9% | 1.4% | 80.1* | 1.1% | -12.9% | 44.8*
COc1ccc(-c2cc(=Nc3cccc(C(=O)O)c3)c3cc(C)ccc3o2)cc1 | -16.1% | 4.7% | 98.2* | -3.3%[11.5 µM] | -9.0% | 58.6*
COc1ccc(CC(=O)N/N=C/c2sccc2C)cc1 | -11.8% | 10.2% | 23.7 | 2.1% | 3.4% | 8.5
O=S(=O)(Nc1ccc(N2CCCCC2)cc1)c1cccc2cccnc12 | -10.2% | -2.1% | -3.1 | 1.8% | -12.4% | 6.9
O=C(Nc1nc2n(n1)C(c1ccccc1)C=C(c1ccccc1)N2)c1ccccc1 (stereo not drawn) | x | x | x | x | -5.8% | x
O=C(Nc1ccccc1)c1ccncc1 | -14.0% | 3.3% | -1.2 | -4.5% | -4.9% | -3.1
Cc1cccc(N2CCN(C(=O)c3ccc4nc(N5CCCCC5)sc4c3)CC2)c1C | -10.4% | 3.8% | 31.2 | 0.7% | 0.0% | 2.6
CC1=C(C)C(=O)C(CCCCC#CCCCC#CCO)=C(C)C1=O | -6.8% | 17.7µM* | -12.4 | 4.3% | -4.3% | -1.8
O=C(NCCOc1ccc(Cl)cc1)C(=O)NCC1CCCO1 (stereo not drawn) | 6.1% | 1.2% | -11.4 | -8.4% | -1.4% | 0.7
O=C(c1ccc(=O)oc1)N1CCCc2ccccc21 | 0.0% | -27.3% | 76.2* | 20.4% | -6.5% | 50.7*
NC(=O)O | x | -0.2% | 2.3 | x | x | -6.3
O=C(C(=O)c1cccnc1)c1cccnc1 | -15.5% | -10.9% | 2.9 | -0.3% | -16.9% | -3.2
COc1cc(/C=C/c2noc(-c3ccccc3O)n2)ccc1OC(C)=O | -3.9% | -2.3% | 42.0* | -1.8% | 2.8% | 15.4*
O=C(Nc1ccc(Cl)cc1C(F)(F)F)C(Sc1nnc(-c2cccs2)o1)c1ccccc1 (stereo not drawn) | 12.2% | -4.1% | 88.7* | 4.9% | -20.1% | 29.1*
Cc1cccc(OCCNc2cc(N3CCOCC3)ccc2[N+](=O)[O-])c1 | 15.0% | -8.3% | 26.0* | 0.5% | 1.5% | 29.6*
CCN1CCCc2cc(CN(CCN3CCOCC3)C(=O)Nc3ccc(C)c(C)c3)ccc21 | -6.2% | -11.0% | -1.2 | -1.5% | -9.4% | 1.0
C=CC[C@@H]1C=C[C@@H](O/N=C\C[C@@H]2C=C[C@H](OC(C)=O)[C@H](COC(C)=O)O2)[C@@H](CO)O1 | x | 0.1%[12.9 µM] | x | x | x | x
COc1ccc2c(c1)c1c(c(=O)n(Cc3ccccc3)c(=O)n1CC(=O)Nc1ccccc1F)n2C | x | x | x | x | 5.1% | x
N/C(=N\OC(=O)/C=C/c1ccccc1)c1ccncc1 | 12.2% | 0.8% | 70.7* | -1.1% | -2.7% | 21.4*
SMILES | RE007 growth inh | FBPA Giardia inh | Shiga toxin inh | LmPK inh | Tb PYK inh | Cycloheximide cs
CCOC(=O)C(CCc1ccccc1)NC(C)C(=O)N1CCCC1C(=O)O (stereo not drawn) | x | 5.4% | x | x | x | x
COCCn1c(SCc2cccc([N+](=O)[O-])c2)nc2ccccc2c1=O | 4.4% | 2.2% | -3.1 | -2.2% | 1.0% | -6.3
Clc1ccc(CCNc2nc3cc(Cl)c(Cl)cc3n3cnnc23)cc1 | x | x | x | x | -5.2% | x
CCOC(=O)CSc1cccc2cccnc12 | u | -11.8% | 53.3* | 0.7% | -11.4% | 16.9
O=C(N/N=C/c1ccc(Cl)cc1Cl)c1ccncc1 | -1.8% | 3.2% | 45.4* | 1.2% | -0.7% | 23.9*
CCn1c(C)nc2cc(C(=O)N/N=C/c3ccc(O)c(O)c3O)ccc21 | -5.6% | 12.6µM* | 9.7 | 1.3% | u | 11.4
CCCN1CCC(=O)N(CCSc2ccc(Br)cc2)CC1 | x | 2.6% | 56.0* | x | x | 35.2*
CC1=NN(c2nc(-c3ccc(C#N)cc3)cs2)C(=O)C1 | -16.2% | -12.0% | 53.4* | 0.5% | 2.3% | 14.6
CCC(Sc1nc2nccnc2c(=O)n1Cc1ccc(F)cc1)C(=O)NC1CCCCC1 (stereo not drawn) | x | x | x | x | 0.0% | x
COc1ccc(CCc2cc(OC)cc(=O)o2)cc1 | 7.7% | -2.4% | 31.7 | 2.7% | -1.3% | 19.4*
COC(=O)[C@@]1(Cc2ccc(OC)cc2)[C@H]2c3cc(C(=O)N(C)C)n(Cc4ccccn4)c3C[C@H]2CN1C(=O)c1ccccc1 | x | -1.0% | x | x | x | x
O=C(CNC(=O)c1ccc2c(c1)OCCO2)N/N=C/c1ccc(Cl)cc1 | -3.6% | 6.8% | 2.4 | 2.4% | 3.1% | 11.0
C/C(=N\NC(=O)c1cc2ccccc2cc1O)c1ccccn1 | -11.9% | x | 26.6 | -25.2% | -20.3% | 24.7*
CCOc1cc(/C=N/O)ccc1OCc1ccc(F)cc1 | -11.2% | -18.5% | 65.2* | 1.5% | -24.3% | 10.4
COc1ccc(CNC(=O)/C=C/c2ccc(OCCCF)cc2)cc1 | 32.4% | 3.0% | 59.6 | -3.0% | -3.1% | 14.2
CC1(C)OC(=O)C(=Cc2ccc(-c3ccc(S(N)(=O)=O)cc3)o2)C(=O)O1 | 8.7% | -7.7% | 18.0 | -0.8% | 22.4µM* | 10.6
O=C(Nc1ccc(F)cc1)Nc1ccc2c(c1)OCO2 | 4.4% | x | 11.7 | -7.2% | 1.6% | -2.3
FC(F)(F)Oc1ccccc1-c1nnc(-c2cccc(C(F)(F)F)c2)o1 | 7.1% | -2.6% | -7.4 | 0.4% | -0.6% | -2.3
Nc1cnc(CNc2ccccc2Cl)cn1 | -22.6% | 0.3% | 32.0* | -6.2% | -1.4% | 14.1
Cc1cccc(CNc2nc(-c3ccccc3CN(C)C)nc3ccccc23)c1 | x | -2.8% | x | x | x | x
COC(=O)[C@H](CCSC)NC(=O)C/C=C\[C@@H](C)CO | x | 1.1%[12.9 µM] | x | x | x | x
CC1CCC/C(=C(\C#N)c2nc(-c3cc4ccccc4oc3=O)cs2)C1 (stereo not drawn) | 0.2% | 1.6% | 89.0* | -4.8% | -16.1% | 51.0*
CC(=O)N1CCN(c2ccc(NC(=O)c3ccc([N+](=O)[O-])o3)cc2Cl)CC1 | -14.3% | -6.0% | 50.2* | -2.7% | -2.0% | 24.7*
N/C(=N\OC(=O)c1cccc(F)c1)c1cccc([N+](=O)[O-])c1 | -1.3% | -3.5% | 30.5* | -1.8% | -2.7% | 17.7*
COc1ccccc1CNC(=O)c1oc2c(c1C)-c1nn(Cc3ccc(Cl)cc3)cc1CC2 | x | x | x | x | -3.7% | x
CC(C)c1ccc(CNc2ncc(Br)cn2)cc1 | 2.7% | 3.6% | 32.0* | -2.2% | -27.1% | 16.8*
C=CCn1c(NC(=O)c2ccccc2)nc2ccccc21 | -8.6% | 10.9% | 52.8* | -4.7% | 4.1% | 42.7*
O=S(=O)(c1ccccc1)c1nc(-c2ccco2)oc1Nc1ccccc1 | 26.0% | 2.2% | 90.2* | 0.7% | -8.8% | 24.9*
